“And” between values parts separate entries of the source, which are not always exact repeats. Identical values can stand only once. Screen size: about 5,500 compounds; about 2,000 (36%) were called active. Not shown: some 18% with an inconclusive outcome. No stated cut-off is given here; in the data, active means normalized growth mostly below about 0.91 (no sharp cut-off); inconclusive means no clear call, values can overlap the other calls; inactive means mostly above about 0.92. This is one part of the list.
Experiment: chemical genetic growth profiling, strain panel (AID 1159580);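 further: tested at 20 µM; growth read once vehicle control cultures reached saturation at 30 °C; 1 = growth at the plate median or of vehicle wells; lower values mean less growth of the strain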
Settings: S. cerevisiae deletion strains, growth OD

Measured: normalized growth

COc1ccc(C2Sc3ccccc3N(CCN(C)C)C(=O)C2OC(C)=O)cc1 (stereo not given)
inactive: locus YAL013W, strain DEP1, active compounds read low 1 | locus YAL021C, strain ccr4, active compounds read low 0.985 | locus YAL026C, strain drs2, active compounds read low 0.969 | locus YAL030W, strain snc1, active compounds read low 0.986 | locus YBL061C, strain skt5, active compounds read low 0.987 | locus YBR009C, strain hhf1, active compounds read low 1.01 | locus YBR021W, strain FUR4, active compounds read low 1.04 | locus YBR023C, strain chs3, active compounds read low 0.988 | locus YBR171W, strain sec66, active compounds read low 0.966 | locus YBR229C, strain ROT2, active compounds read low 1.01 | locus YBR231C, strain swc5, active compounds read low 0.919 | locus YBR279W, strain paf1, active compounds read low 0.977 | locus YCL011C, strain gbp2, active compounds read low 0.971 | locus YCL016C, strain dcc1, active compounds read low 0.999 | locus YCL029C, strain bik1, active compounds read low 1.03 | locus YCL069W, strain vba3, active compounds read low 0.975 | locus YCR088W, strain abp1, active compounds read low 0.979 | locus YDL005C, strain med2, active compounds read low 0.953 | locus YDL035C, strain GPR1, active compounds read low 1.02 | locus YDL040C, strain nat1, active compounds read low 0.975 | locus YDL074C, strain BRE1, active compounds read low 1.04 | locus YDL101C, strain DUN1, active compounds read low 1.01 | locus YDL134C, strain PPH21, active compounds read low 1.01 | locus YDL185W, strain tfp1, active compounds read low 1.04 | locus YDL192W, strain arf1, active compounds read low 1.04 | locus YDR001C, strain nth1, active compounds read low 0.949 | locus YDR069C, strain doa4, active compounds read low 0.963 | locus YDR101C, strain arx1, active compounds read low 1.03 | locus YDR137W, strain rgp1, active compounds read low 1.01 | locus YDR150W, strain NUM1, active compounds read low 1.01 | locus YDR159W, strain sac3, active compounds read low 0.981 | locus YDR162C, strain NBP2, active compounds read low 1.01 | locus YDR195W, strain ref2 0.923 | locus YDR297W, strain sur2, active compounds read low 0.989 | locus YDR318W, strain mcm21, active compounds read low 1.03 | locus YDR334W, strain swr1, active compounds read low 0.917 | locus YDR335W, strain msn5, active compounds read low 0.943 | locus YDR388W, active compounds read low 1.03 | locus YDR392W, strain spt3, active compounds read low 1.02 | locus YDR502C, strain sam2, active compounds read low 1.03 | locus YEL003W, strain gim4, active compounds read low 0.978 | locus YEL037C, strain rad23, active compounds read low 0.97 | locus YEL061C, strain CIN8 (second series), active compounds read low 0.943 | locus YEL061C, strain CIN8, active compounds read low 1.01 | locus YER015W, strain faa2, active compounds read low 0.962 | locus YER016W, strain bim1, active compounds read low 0.993 | locus YER110C, active compounds read low 1.05 | locus YER111C, strain swi4, active compounds read low 0.953 | locus YER155C, strain BEM2 (second series), active compounds read low 0.986 | locus YER155C, strain BEM2, active compounds read low 1.01 | locus YER167W, strain BCK2, active compounds read low 1.03 | locus YFR010W, strain ubp6, active compounds read low 0.938 | locus YGL078C, strain dbp3, active compounds read low 1.03 | locus YGL086W, strain mad1, active compounds read low 1.02 | locus YGL167C, strain pmr1, active compounds read low 1.01 | locus YGL173C, strain kem1, active compounds read low 1.01 | locus YGL227W, strain vid30, active compounds read low 0.984 | locus YGL240W, strain doc1, active compounds read low 0.983 | locus YGL248W, strain PDE1, active compounds read low 1.01 | locus YGL253W, strain hxk2, active compounds read low 0.959 | locus YGR078C, strain PAC10, active compounds read low 1.01 | locus YGR135W, strain pre9, active compounds read low 1.02 | locus YGR229C, strain SMI1, active compounds read low 1.05 | locus YGR252W, strain gcn5, active compounds read low 1.06 | locus YHR013C, strain ard1, active compounds read low 0.979 | locus YHR027C, strain rpn1, active compounds read low 0.977 | locus YHR030C, strain SLT2, active compounds read low 1.01 and 1.04 | locus YHR079C, strain IRE1 (second series), active compounds read low 1.03 | locus YHR079C, strain IRE1, active compounds read low 1.01 | locus YHR094C, strain hxt1, active compounds read low 1.03 | locus YHR129C, strain ARP1, active compounds read low 1.01 | locus YHR142W, strain chs7, active compounds read low 0.972 | locus YHR200W, strain rpn10, active compounds read low 1.04 | locus YIL066C, strain RNR3, active compounds read low 1.01 | locus YIL073C, strain SPO22, active compounds read low 1.12 | locus YIL125W, strain kgd1, active compounds read low 1.03 | locus YIR030C, strain dcg1, active compounds read low 1.04 | locus YJL092W, strain hpr5, active compounds read low 0.99 | locus YJL095W, strain BCK1 (second series), active compounds read low 0.973 | locus YJL095W, strain BCK1, active compounds read low 1.03 and 1.01 | locus YJL115W, strain asf1, active compounds read low 0.949 | locus YJL129C, strain trk1, active compounds read low 0.925 | locus YJL134W, strain LCB3, active compounds read low 1 | locus YJL154C, strain vps35, active compounds read low 0.982 | locus YJL164C, strain tpk1, active compounds read low 0.996 | locus YJL166W, strain qcr8, active compounds read low 0.986 | locus YJL168C, strain set2, active compounds read low 1.04 | locus YJL187C, strain SWE1 (second series), active compounds read low 1.01 | locus YJR066W, strain TOR1, active compounds read low 0.942 | locus YJR075W, strain HOC1, active compounds read low 1.02
